Consider 66 compounds from PubChem BioAssay AID1159537 (DiRusso Lab, Biochemistry Department, University of Nebraska, 2015).

SMILES strings stand for the structures. In all, about 44,000 compounds went through this assay and about 370 (0.84%) were called active. The rule behind the calls is not given here. Shown is part of a subset that was picked to be rich in actives.

The test can be described thus: inducers of TAG accumulation in Chlamydomonas, primary screen, qHTS, Chlamydomonas reinhardtii (AID 1159537).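 Note: hits raise Nile Red signal meaning more stored TAG.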 Particulars: Nile Red fluorescence, 72 h, screened at 10 µM (by protocol). Background: qHTS replaces the single test concentration by a dilution series.
As to `NC(=O)CN(Cc1ccccc1Cl)S(=O)(=O)c1ccc(Cl)cc1`, the compound was called inactive.
For `COc1ccccc1N(CC(=O)NC12CC3CC(CC(C3)C1)C2)S(=O)(=O)c1ccccc1` the value was “inactive”.
For `Cc1ccc(C(=O)CNc2ccc(F)cc2)cc1` the value was “inactive”; for `Clc1ccc(-c2nnc3ccc(NCc4ccccc4)nn23)cc1`, “inactive”.
To `O=C(Nc1ccccc1)Nc1ccccc1C(=O)N1CCOCC1` belongs “active”.
Regarding `CS(=O)(=O)N(CC(=O)N1CCCC1)c1ccc(I)cc1`, the compound was classed as inactive.
As for `O=C1CC(N2CCc3ccccc3C2)C(=O)N1c1ccc([N+](=O)[O-])cc1` (stereo unspecified), the call was active.
On to `O=C(Nc1cccnc1)c1cccc(C(=O)Nc2cccnc2)c1`, for which the call was inactive.
To `O=C(c1ccc([N+](=O)[O-])cc1)N1CCN(c2cccc(Cl)c2)CC1` belongs “inactive”; to `Cc1cccc(NC(=O)c2ccc(Cl)c(Cl)c2)c1C`, “inactive”; to `Cc1ccc(S(=O)(=O)N2CCC(N3CCCCCC3)CC2)cc1`, “inactive”.
To `O=C(NCCCN1CCOCC1)c1ccccc1Br` belongs “inactive”; to `Clc1ccc(OCCN2CCCCCC2)cc1`, “inactive”.
For `CCOc1ccc(NC(=O)C(=O)NCc2ccccc2OC)cc1` the value was “inactive”; for `CC(=O)c1ccc(-c2ccc(C=O)o2)cc1`, “inactive”; for `O=C(CCCOc1ccc(Cl)cc1Cl)N1CCCC1`, “inactive”.
In the case of `O=C(Nc1ccccc1F)C1CC(=O)N(c2ccccc2F)C1` (stereo unspecified), the compound was classed as inactive.
For `Cc1cc(OCCCCN2CCOCC2)ccc1C(C)C` the value was “active”; for `CCCc1ccc(OCC(O)CN2CCN(CCO)CC2)cc1` (stereo unspecified), “inactive”; for `Cc1cc(C)c(NC(=O)c2ccc(F)cc2)c(C)c1`, “inactive”.
`O=C(Cc1ccc(F)cc1)NCc1ccncc1`: the call was inactive.
For `Fc1ccccc1OCCN1CCCC1`, the outcome was inactive.
For `CC(=O)N(c1ccccc1)C1CC(C)Nc2ccccc21` (stereo unspecified) the value was “inactive”; for `Cc1cc(C)c(S(=O)(=O)NCCCN2CCOCC2)cc1Br`, “active”; for `O=C(NCc1cccnc1)C(CCO)Sc1nc2sc3c(c2c(=O)[nH]1)CCCC3` (stereo unspecified), “inactive”.
For `O=C(COc1ccc([N+](=O)[O-])cc1)Nc1ccc(Cl)cc1` the value was “inactive”.
For the compound `COc1cccc(CN2CCN(C/C=C/c3ccccc3)CC2)c1OC`, the call was inactive.
To `Cc1ccc(C(=O)c2ccc(N3CCN(C)CC3)c([N+](=O)[O-])c2)cc1` belongs “active”.
For `Cc1ccc(NC(=O)c2ccccc2Br)cc1C` the value was “inactive”; for `CCN1CCN(C2CCN(Cc3ccccc3)CC2)CC1`, “inactive”.
For `O=C(Nc1cccc(F)c1)N1CCN(c2ccccc2F)CC1` the value was “inactive”.
`COc1ccc(C(O)=C2C(=O)C(=O)N(CCN3CCOCC3)C2c2ccncc2)cc1C` (stereo unspecified): the result was inactive.
On to `COCCN1C(=O)C(O)=C(C(=O)c2ccc(C)o2)C1c1cccc(Cl)c1` (stereo unspecified), for which the compound was called inactive.
As to `CC(=O)c1ccc(N2CCN(C(=O)c3c(F)c(F)cc(C)c3Cl)CC2)c(F)c1`, the compound was classed as inactive.
To `C(=C\c1ccccc1)/CN1CCN(CC2CCCCC2)CC1` belongs “active”.
For `COc1ccc(Nc2nc(Nc3ccc(OC)cc3)nc(N3CCNCC3)n2)cc1` the value was “inactive”; for `CC(C(=O)NCc1ccncc1)N(c1ccccc1)S(C)(=O)=O` (stereo unspecified), “inactive”.
To `Cc1ccc(C(=O)N(Cc2ccccc2)C(C)C)cc1[N+](=O)[O-]` belongs “inactive”.
Take `CCN(CC)CCCOc1ccc(C)cc1[N+](=O)[O-]`: the outcome was inactive.
For `Cc1ccc(OCCOCCN2CCOCC2)c([N+](=O)[O-])c1` the value was “active”.
To `NC(=O)c1ccc2[nH]c3c(c2c1)CCCC3` belongs “inactive”; to `COc1ccc(-c2cn3c4ccccc4n(CCN4CCOCC4)c3n2)cc1`, “inactive”.
To `N#CC1=C(SCc2ccccc2)NC(=O)CC1c1ccc(Br)cc1` (stereo unspecified) belongs “inactive”.
For `O=C1CC(N2CCCCCC2)C(=O)N1c1ccccc1` (stereo unspecified), the result was inactive.
To `CC(=O)c1nc2ccccc2n1Cc1ccccc1` belongs “inactive”; to `O=C(c1ccc(C#CC2(O)CCCCC2)cc1)N1CCN(c2ccccc2Cl)CC1`, “inactive”.
To `Cc1ccccc1-c1nc(-c2ccncc2)no1` belongs “inactive”; to `CCN(CC)CCC(=O)c1ccc(C(C)C)cc1`, “inactive”; to `CCc1ccc(N2CC(C(=O)NC(C)CC)CC2=O)cc1` (stereo unspecified), “inactive”.
`Cc1ccc2oc(-c3ccc(C)c(N)c3)nc2c1`: the call was inactive.
Consider `CCn1c2c(c3cc([N+](=O)[O-])ccc31)CCCC2=O`, for which the compound was called inactive.
For `COc1cc(C=O)cc(Br)c1OCc1ccccn1` the value was “inactive”.
Consider `O=C(NCc1cccnc1)C(O)(c1ccccc1)c1ccccc1`, for which the compound was called inactive.
For `COc1cc(/C=C(\C#N)c2nc3ccc(C)cc3[nH]2)c(Br)cc1O` the value was “inactive”.
Turning to `O=C(COc1ccc(F)cc1)NCc1ccco1`, the result was inactive.
Take `CCCC(=O)Nc1cccc(NC(=O)COc2ccc(C)c(C)c2)c1`: the compound was called inactive.
For `Cc1cccc(C)c1OCC(=O)Nc1ccc([N+](=O)[O-])cc1` the value was “inactive”.
For `CCOc1ccccc1C(=O)Nc1ccc([N+](=O)[O-])cc1OC` the value was “inactive”.
For `CS(=O)(=O)N1CCN(c2ccc(C(=O)NC3C4CC5CC(C4)CC3C5)cc2[N+](=O)[O-])CC1` (stereo unspecified) the value was “inactive”; for `COc1ccc(Cl)cc1N(CC(=O)NCC1CCCO1)S(C)(=O)=O` (stereo unspecified), “inactive”; for `COc1c(S(=O)(=O)NCc2ccncc2)ccc(Cl)c1Cl`, “inactive”.
For `CC1CCN(c2ccc(C(=O)O)cc2[N+](=O)[O-])CC1`, the compound was called inactive.
For the compound `C=CCNC(=O)COc1ccc(C)cc1Br`, the result was inactive.
For `Cc1ccc2c(Cl)c(C(=O)Nc3cc(S(N)(=O)=O)ccc3C)sc2c1` the value was “inactive”; for `Cc1cc(OCCN2CCOCC2)nc(NCc2ccccc2)n1`, “inactive”.
To `O=[N+]([O-])c1ccccc1/C=C/CN1CCN(C/C=C/c2ccccc2)CC1` belongs “inactive”.
